What follows are compounds tested against Tyrosine-protein kinase Fgr (Homo sapiens) (UniProt P09769). Conditions: at 1 µM.
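Also: value reported as mean kinase inhibition.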

Chain of Tyrosine-protein kinase Fgr (Homo sapiens) (P09769 2-529 limits assumed): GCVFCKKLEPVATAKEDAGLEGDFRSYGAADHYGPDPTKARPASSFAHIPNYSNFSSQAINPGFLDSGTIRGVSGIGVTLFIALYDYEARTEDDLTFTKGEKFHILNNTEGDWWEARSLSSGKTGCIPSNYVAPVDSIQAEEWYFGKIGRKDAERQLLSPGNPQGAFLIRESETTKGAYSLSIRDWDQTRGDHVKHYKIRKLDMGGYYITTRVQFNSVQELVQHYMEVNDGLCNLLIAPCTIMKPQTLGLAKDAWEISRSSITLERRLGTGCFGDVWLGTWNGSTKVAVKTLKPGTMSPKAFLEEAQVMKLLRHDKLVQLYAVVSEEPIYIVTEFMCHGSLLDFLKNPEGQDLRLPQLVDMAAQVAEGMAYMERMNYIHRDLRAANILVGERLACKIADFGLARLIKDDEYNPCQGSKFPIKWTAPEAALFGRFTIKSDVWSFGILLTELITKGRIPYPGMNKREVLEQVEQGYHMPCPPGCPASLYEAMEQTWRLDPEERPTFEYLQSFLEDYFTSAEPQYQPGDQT

SMILES	inhibition [%]
Fc1ccc(-c2nn3ccccc3c2-c2ccncc2)cc1	6.02
NS(=O)(=O)c1ccc(N/N=C2\C(=O)Nc3ccc4ncccc4c32)cc1	42.4
CCc1nn2ncccc2c1-c1ccnc(NC2CC2)n1	3.74
O=C(Nc1n[nH]c2cc(-c3ccc(F)cc3)ccc12)C1CC1	9.07
CCCN1CCC(c2ccc(Nc3nc(Nc4cc(F)ccc4C(N)=O)c4cc[nH]c4n3)c(OC)c2)CC1	7.49
CCCN(CCS(C)(=O)=O)Cc1ccc(-c2ccc3ncnc(Nc4ccc(OCc5cccc(F)c5)c(Cl)c4)c3c2)o1	7.51
CCn1cc(-c2ccnc3[nH]ccc23)c(-c2cccc(NC(=O)Nc3ccc(OCc4ccccc4)cc3)c2)n1	34.1
CC(C)COC(=O)c1ccc2c(c1)/C(=C/Nc1ccc(S(N)(=O)=O)cc1)C(=O)N2	32
NS(=O)(=O)c1ccc(Nc2ncc(-c3ccccc3)o2)cc1	10.1
Cc1ccc(O)cc1Nc1ccnc2cc(-c3ccccn3)ccc12	82.7
COc1cc2ncn(-c3cc(OCc4ccccc4C(F)(F)F)c(C(=O)N(C)C)s3)c2cc1OC	6.42
COc1ccc(-c2nn3ncccc3c2-c2ccnc(Nc3ccc4c(c3)OCCO4)n2)cc1	79.8
COc1cccc(-n2ncc3c(N/N=C/c4ccc(F)cc4)ncnc32)c1	29.7
COc1cc(Nc2nccc(Nc3ccc4c(C)n[nH]c4c3)n2)cc(OC)c1OC	57.5
COc1ccc(-c2cc3c(N)ncnc3o2)cc1	7.14
Nc1ncc(-c2cccc(S(N)(=O)=O)c2)c2scc(-c3ccc(F)c(Cl)c3)c12	45.8
COC(=O)c1sc(-n2cnc3cc(OC)c(OC)cc32)cc1OCc1ccccc1C(F)(F)F	17.2

SMILES	inhibition [%]
Clc1ccc(-c2nn3ncccc3c2-c2ccnc(Nc3ccccc3)n2)cc1	70.2
CC(=O)NCc1cccc(C#Cc2cncnc2Nc2ccc(OCc3cccc(F)c3)c(Cl)c2)c1	4.83
COc1cc2c(cc1Nc1nc(Nc3ccsc3C(N)=O)c3cc[nH]c3n1)N(C(=O)CN(C)C)CCC2(C)C	6.75
Cc1cccc(Nc2ncc(-c3ccccc3)o2)c1	9.59
COc1ccc(-c2oc3ncnc(N)c3c2-c2ccc(NC(=O)Nc3cc(C(F)(F)F)ccc3F)cc2)cc1	61
COc1cc(/C=N/Nc2ncnc3[nH]ncc23)ccc1O	52.6
Fc1cccc(COc2ccc(Nc3ncnc4sc(-c5ccco5)cc34)cc2Cl)c1	8.35
CN1CCC(n2cnc(-c3ccc(F)cc3)c2-c2ccnc(Nc3ccccc3)n2)CC1	33.7
CNC(=O)c1cccc(C#Cc2cncnc2Nc2ccc(OCc3cccc(F)c3)c(Cl)c2)c1	6.13
CCOc1ccc2c(-c3ccnc(Nc4cccc(C(F)(F)F)c4)n3)cnn2n1	5.2
CCN1CCC(CC(=O)Nc2n[nH]c3nnc(-c4cccc(F)c4F)cc23)CC1	1.19
FC(F)(F)c1cccc(-c2nn3ncccc3c2-c2ccnc(Nc3ccc4c(c3)OCCO4)n2)c1	75.3
CN(C)CCOc1ccc(-c2nc(-c3ccncc3)c(-c3ccc4c(c3)CC/C4=N\O)[nH]2)cc1	5.88
Cc1cccc2c1NC(=O)/C2=N\Nc1ccc(S(N)(=O)=O)cc1	4.37
COc1cccc(-c2c[nH]c3c(N/N=C/c4ccncc4)ncnc23)c1	54.2
COc1ccc(-c2cc(-c3c[nH]nc3-c3ccccn3)ccn2)cc1	4.21

Reference: ChEMBL document CHEMBL1961873, “Compounds: GSK PKIS; Assays: Nanosyn kinase panel” (2012)
